Bioassay records deposited in PubChem by several laboratories.
m-calpain inh = inhibitors of pig calpain II, primary screen, biochemical, fluorogenic peptide substrate, 1536-well; 220,000 tested, 0.37% active; purified calpain II, 30 min; inhibition, % at 16 µM;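 active = inhibition above about 50%, limit read from the data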
L major viab = Leishmania major promastigote growth inhibition, primary screen. Leishmania major promastigotes, resazurin fluorescence viability. inhibition, % at 10 µM. 200,000 tested, 9% active; in the data active = inhibition above about 50%;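 note: promastigotes grown with compound for 44 hours at 28 °C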
WT yeast gro inh = growth inhibition of WT strain, primary screen, mitochondrial fusion inhibitor project, WT and mutant strains, chemical genetic; mitochondrial fusion phenotypic screen; inhibition, % at 10 µM; 190,000 tested, 2.1% active; in the data active = inhibition above about 58%; tested in S. cerevisiae
KCC2 mod = KCC2 cotransporter modulators, thallium flux, primary screen, cell-based, HEK293 KCC2, FluoZin-2 fluorescence, MLSMR; B-score of Tl+ flux slope (higher = more flux/activation; lower = inhibition) at 10 µM; 190,000 tested, 2.2% active; KCC2 cells, thallium flux FluoZin-2 fluorescence;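 active = thallium flux slope and its plate-corrected score both differing from the plate sample mean at a set confidence after two filtering rounds, in either direction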;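 note: slope of fluorescence scaled to starting intensity during 10 to 20 s after thallium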
Target sequence (Q9H2X9 whole entry, looked up): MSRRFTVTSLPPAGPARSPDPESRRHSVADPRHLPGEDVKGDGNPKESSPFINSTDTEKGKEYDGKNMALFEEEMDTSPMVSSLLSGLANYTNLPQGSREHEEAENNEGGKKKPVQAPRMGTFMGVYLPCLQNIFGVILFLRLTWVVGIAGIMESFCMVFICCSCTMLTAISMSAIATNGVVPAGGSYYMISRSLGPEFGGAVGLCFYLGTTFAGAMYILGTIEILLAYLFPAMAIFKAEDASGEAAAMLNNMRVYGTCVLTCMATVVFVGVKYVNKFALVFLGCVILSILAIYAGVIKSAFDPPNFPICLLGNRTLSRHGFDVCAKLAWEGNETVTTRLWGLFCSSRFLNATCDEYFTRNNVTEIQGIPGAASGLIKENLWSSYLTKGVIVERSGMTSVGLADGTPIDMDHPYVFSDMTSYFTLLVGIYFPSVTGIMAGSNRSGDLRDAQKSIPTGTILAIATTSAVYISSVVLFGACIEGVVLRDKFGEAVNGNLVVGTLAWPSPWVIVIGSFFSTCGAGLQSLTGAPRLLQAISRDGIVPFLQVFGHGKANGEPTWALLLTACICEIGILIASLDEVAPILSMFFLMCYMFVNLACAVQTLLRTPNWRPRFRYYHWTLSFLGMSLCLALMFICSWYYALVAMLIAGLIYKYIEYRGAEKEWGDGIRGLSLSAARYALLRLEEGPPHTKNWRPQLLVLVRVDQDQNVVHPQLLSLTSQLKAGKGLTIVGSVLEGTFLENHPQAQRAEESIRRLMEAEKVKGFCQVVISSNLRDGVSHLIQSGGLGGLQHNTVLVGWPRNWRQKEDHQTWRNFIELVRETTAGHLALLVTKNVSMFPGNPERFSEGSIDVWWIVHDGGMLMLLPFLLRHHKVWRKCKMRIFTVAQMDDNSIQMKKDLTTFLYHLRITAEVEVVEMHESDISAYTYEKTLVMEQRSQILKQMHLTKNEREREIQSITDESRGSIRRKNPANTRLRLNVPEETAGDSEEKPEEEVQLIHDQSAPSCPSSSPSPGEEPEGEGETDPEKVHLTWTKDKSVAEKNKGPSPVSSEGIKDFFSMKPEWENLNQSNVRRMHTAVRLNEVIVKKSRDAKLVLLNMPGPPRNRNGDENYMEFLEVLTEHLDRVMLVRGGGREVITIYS
ROMK primary = ROMK potassium channel modulators, primary screen, cell-based, thallium flux, MLSMR library; ATP-sensitive inward rectifier potassium channel 1 (Homo sapiens), P48048; Tet-inducible ROMK, thallium flux fluorescence; actives lie on both sides; B-score at 10 µM; 130,000 tested, 2% active; AID 1918, 2009;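 active = signal ratio slope over the read window, or its plate-corrected B-score, at least 3 SD from the plate mean, either direction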;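 note: B-score of the F/F0 ratio slope over 7 to 12 s after thallium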
Active calls of the source: *; nt = no result given. An excerpt weighted towards active compounds, which were near 12% of everything screened.

SMILES | m-calpain inh | L major viab | WT yeast gro inh | KCC2 mod | ROMK primary
O=C(Cc1ccccc1Cl)Nc1cccnc1 | -29 | 1 | -2 | -0.36 | 0.13
CCOC(=O)CSCC(=O)Nc1nnc(-c2cccc([N+](=O)[O-])c2)s1 | 2 | -6 | 14 | 0.15 | -0.5
O=C(Nc1cccc(Cl)c1N1CCCC1)c1ccc(Br)o1 | 14 | -3 | 68* | nt | nt
Cc1ccc(CNC(=O)CSc2ccc(-c3ccco3)nn2)cc1 | -15 | 63* | 3 | -1.3 | nt
Cc1nnc(SC(=O)N2c3ccccc3Sc3ccccc32)s1 | -22 | 63* | -7 | -1.5 | nt
CCOC(=O)C1(Cc2cccc(OC)c2)CCN(Cc2ccccc2)CC1 | 37 | 27 | 14 | -1 | nt
COc1cc(OC)c(CN2CCC(CO)(CCOc3ccccc3)CC2)c(OC)c1 | -3 | 2 | 4 | 1.5 | -0.44
C=CCNS(=O)(=O)c1cccc(C(C)=O)c1 | -6 | 54* | -7 | 0.2 | -0.045
CCOc1ccccc1NC(=O)c1cccc(NC(=O)c2ccco2)c1 | -11 | 100* | 12 | -1.1 | nt
Cc1ccc(-c2[nH]c3ccccc3c2C(C[N+](=O)[O-])c2ccco2)cc1 (stereo not given) | -14 | 7 | 69* | 0.84 | 1.1
CN1C(CC(=O)c2ccccc2)CCCC1CC(O)c1ccccc1 (stereo not given) | -10 | 90* | -41 | -0.18 | -0.93
CCc1c(C)sc(NC(=O)c2cc(C)on2)c1C#N | 18 | 5 | 7 | 1.8 | 2.6
O=C(COC(=O)Cc1c(Cl)cccc1Cl)Nc1ccccc1-c1ccccc1 | 26 | 18 | 81* | -0.18 | -0.036
CCCCCCNC(=O)c1c(O)c2ccccc2[nH]c1=O | -39 | -4 | 6 | -1.5 | nt
O=C(OCc1nnc(-c2ccccc2)o1)C12CC3CC(CC(Br)(C3)C1)C2 | 47 | 29 | 70* | -0.21 | -0.26
O=C(CCC(=O)Nc1ccc(Cl)cc1Cl)N/N=C/c1ccc([N+](=O)[O-])o1 | -3 | 101* | -9 | -0.32 | 1
CCOc1ccc(/C=C2\SC(=S)N(C(C(=O)O)c3ccccc3)C2=O)cc1OC (stereo not given) | 18 | nt | nt | -0.33 | nt
Cc1c(C(=O)O)c(=S)sn1CCOc1ccccc1 | 13 | -14 | -14 | -2.5* | 1.6
COc1ccccc1-c1ccc(SCc2cccc(C)c2)nn1 | 30 | 99* | 68* | 0.14 | -2.5
CCOC(=O)N1CCC(NC(=O)c2cnc3n(c2=O)CCS3)CC1 | 14 | -8 | 4 | 0.83 | nt
CCc1cccc(C)c1NC(=O)CO/N=C(\C)c1cc2ccccc2o1 | 36 | 70* | 8 | -1 | nt
Cc1cc(C)c(S(=O)(=O)Nc2ccccc2C(=O)OCC(=O)NCc2ccccc2)c(C)c1 | -191 | -6 | -20 | 0.5 | 0.0081
CCN1CCN(c2cc(C(C)(C)C)nc3c(-c4ccccc4)c(C)nn23)CC1 | -29 | 96* | 94* | 1.7 | nt
Cn1cccc1/C=N/NC(=O)c1cc(-c2cccs2)nc2ccccc12 | -59 | 56* | 22 | 0 | 0.69
C=CCc1ccc(O)c(-c2cc(CC=C)ccc2O)c1 | -52 | -8 | 74* | 1.2 | nt
SMILES | m-calpain inh | L major viab | WT yeast gro inh | KCC2 mod | ROMK primary
Cn1ccc(CC(=O)N2CCC(N3CCC(C(=O)N4CCCC4)CC3)CC2)c1 | -18 | nt | nt | 0.7 | nt
CCC(C)NCCCOc1ccc([N+](=O)[O-])cc1 (stereo not given) | -6 | 12 | -5 | 1.2 | -0.5
CCCCCC(=O)NNC1CC(=O)N(c2cccc(OCC)c2)C1=O (stereo not given) | 7 | nt | nt | 0.75 | nt
O=C(Nc1ccc(S(=O)(=O)Nc2nccs2)cc1)c1ccc(=O)[nH]c1 | -63 | -6 | -34 | 0.26 | -0.025
CCOC(=O)Cn1c(=O)oc2cc(S(=O)(=O)Nc3cc(OCC)ccc3OCC)ccc21 | 1 | 71* | nt | -2.3 | nt
O=C(/C=C/Nc1ccccc1O)c1ccco1 | 3 | nt | nt | -1.1 | nt
O=C(NC12CC3CC(CC(C3)C1)C2)c1ccc(-c2ccc(Cl)cc2)o1 | 14 | 92* | 57 | 0.41 | 1.4
C=CCOc1ccccc1CN1CCC(CO)(CCOc2ccccc2)CC1 | 10 | 22 | 16 | nt | -2
COc1cc(CNC2CCCC2)cc(Cl)c1OCc1ccccc1Cl | -13 | 100* | 20 | nt | nt
Cc1ccc(C)c(NS(=O)(=O)c2cc(C(=O)NCc3ccco3)ccc2C)c1 | 21 | 100* | -2 | nt | -2.1
Fc1ccc(CSc2ccc3nnc(-c4ccccn4)n3n2)cc1 | -20 | 96* | 7 | -2.3 | 0.28
COc1cc(CNC2CCCC2)cc(Br)c1OCC(=O)Nc1ccccc1C | 26 | 99* | 26 | 0.099 | -0.72
N#Cc1nc(Cc2cccc3ccccc23)oc1NCCCn1ccnc1 | 7 | 59* | 54 | -3.4* | nt
COc1ccccc1NC(=O)CCC(=O)OCc1cccc([N+](=O)[O-])c1 | -20 | -5 | -12 | 0.25 | -0.29
O=C(c1ccc2c(c1)OCO2)N(Cc1cccs1)C1(C(=O)NC2CCCCC2)CCCCC1 | 1 | 31 | 62* | -2 | -1.8
CCOc1ccc2c(c1)-c1c(ssc1=S)C(C)(C)N2C(=O)CSC1=NCCS1 | -16 | 96* | 15 | 0.18 | -1
COc1ccccc1NS(=O)(=O)c1cccc(NC(=O)Cc2cccs2)c1 | 41 | 98* | -21 | 0.42 | nt
Cc1noc2ncnc(N3CCN(c4cccc(Cl)c4)CC3)c12 | -14 | 12 | 61* | -0.27 | -0.63
Cc1cc(N/N=C/c2ccc(O)cc2O)nc(-c2ccccc2O)n1 | 2 | 12 | 11 | 0.82 | 0.67
Cc1ccc2nc(NC(=O)COC(=O)CSc3nc(C)cc(C)n3)sc2c1 | -16 | -2 | -7 | -0.059 | nt
Cn1c(=O)c2c(nc(N/N=C/c3ccc(OC(=O)c4ccco4)cc3)n2Cc2ccccc2)n(C)c1=O | -2 | 61* | 37 | 0.17 | 1
CN1CC(c2ccc(C#N)cc2)C2(COc3ccccc3C2=O)C12C(=O)Nc1ccccc12 (stereo not given) | 12 | 90* | 35 | 0.17 | nt
CCc1cc2c(=O)c(-c3cnn(-c4ccccc4)c3)c(C)oc2cc1OCC(=O)Nc1cccc(C)c1 | 33 | 66* | 7 | 0.47 | nt
COc1ccc(-c2oc3ccccc3c(=O)c2OC(=O)c2ccc(C)cc2)cc1 | -19 | -9 | -31 | 0.97 | nt
CCOC(=O)c1ccc(NC(=S)N(CCCN2CCCC2)Cc2cccs2)cc1 | 11 | 82* | -14 | -0.82 | -1
SMILES | m-calpain inh | L major viab | WT yeast gro inh | KCC2 mod | ROMK primary
COc1cc(/C=N/NC(=O)CN2CCCCC2)ccc1OCc1ccc(Br)cc1 | 5 | 94* | -3 | -0.83 | nt
Cc1cccc(NC(=O)c2ccc(N3CCCCC3)c([N+](=O)[O-])c2)n1 | -21 | 12 | 78* | nt | -0.36
O=c1c(-c2cccc3ccccc23)[n+]([O-])c2ccccc2n1O | -55 | -2 | 13 | 1.3 | nt
Cc1ccccc1NC(=S)N(Cc1ccccc1)Cc1cccnc1 | 2 | 86* | -12 | -0.26 | -0.64
O=C(O)CC1(CC(=O)NCc2ccccn2)CCCCC1 | -12 | nt | nt | -0.53 | nt
Cc1[nH]n(-c2ccc([N+](=O)[O-])cc2)c(=O)c1C=NCC1CCCO1 (stereo not given) | -12 | -6 | 0 | -1.4 | 0.2
CCC1(CC)Cc2ccccc2C(CC(=O)N2CCOCC2)=N1 | 10 | 1 | -2 | -0.07 | -0.68
